Results reported in the supplement of paper PMC10849652.
Targets with a hit are over-represented here; the source holds about 8,800 in all. About 0.5% of all pairs of compound and target were hits.

compound: CN1CCc2c(c3ccccc3n2Cc2ccc(C(=O)NO)cc2)C1 [Tubastatin A]; assay: log2 fold change, soluble protein after heating vs DMSO (PISA); higher = thermal stabilisation; K562 lysate, 10 uM; active = over 0.2 and 3.5 SD of the protein, either way, in both replicates (recomputed)
In short: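 Quantification was by TMTpro 16plex LC-MS/MS with equalised channel sums, applied to the supernatant after 21,000xg for 90 min. Samples were crude K562 extract at 1 mg/mL protein in PBS pH 7.4 with 1 mM MgCl2, treated with 10 μM compound for 30 min, heated for 3 min across 48°C-58°C, pooled and brought to 0.5% NP-40 at 4°C. Values are log-two fold changes in thermal stability relative to solvent controls, from duplicates.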

UniProt O95571, sequence (O95571 whole entry, looked up): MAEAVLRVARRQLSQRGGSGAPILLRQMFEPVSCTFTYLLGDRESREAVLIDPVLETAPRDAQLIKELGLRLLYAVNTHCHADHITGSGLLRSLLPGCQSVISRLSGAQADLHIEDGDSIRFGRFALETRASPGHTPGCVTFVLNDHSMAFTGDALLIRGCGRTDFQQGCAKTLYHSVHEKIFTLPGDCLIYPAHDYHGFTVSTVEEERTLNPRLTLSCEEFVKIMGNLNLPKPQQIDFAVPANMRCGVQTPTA
UniProt A6NHQ2, sequence (A6NHQ2 whole entry, looked up): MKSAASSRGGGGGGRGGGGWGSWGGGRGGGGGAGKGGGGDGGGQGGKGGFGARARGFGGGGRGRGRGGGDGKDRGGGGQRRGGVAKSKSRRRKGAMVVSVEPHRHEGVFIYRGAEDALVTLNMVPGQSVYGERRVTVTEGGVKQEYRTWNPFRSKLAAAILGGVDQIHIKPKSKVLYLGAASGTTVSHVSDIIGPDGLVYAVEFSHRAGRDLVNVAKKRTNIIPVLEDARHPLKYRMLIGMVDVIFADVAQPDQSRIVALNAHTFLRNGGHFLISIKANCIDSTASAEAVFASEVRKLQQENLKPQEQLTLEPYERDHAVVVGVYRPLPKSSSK
UniProt Q8TB52, sequence (Q8TB52 whole entry, looked up): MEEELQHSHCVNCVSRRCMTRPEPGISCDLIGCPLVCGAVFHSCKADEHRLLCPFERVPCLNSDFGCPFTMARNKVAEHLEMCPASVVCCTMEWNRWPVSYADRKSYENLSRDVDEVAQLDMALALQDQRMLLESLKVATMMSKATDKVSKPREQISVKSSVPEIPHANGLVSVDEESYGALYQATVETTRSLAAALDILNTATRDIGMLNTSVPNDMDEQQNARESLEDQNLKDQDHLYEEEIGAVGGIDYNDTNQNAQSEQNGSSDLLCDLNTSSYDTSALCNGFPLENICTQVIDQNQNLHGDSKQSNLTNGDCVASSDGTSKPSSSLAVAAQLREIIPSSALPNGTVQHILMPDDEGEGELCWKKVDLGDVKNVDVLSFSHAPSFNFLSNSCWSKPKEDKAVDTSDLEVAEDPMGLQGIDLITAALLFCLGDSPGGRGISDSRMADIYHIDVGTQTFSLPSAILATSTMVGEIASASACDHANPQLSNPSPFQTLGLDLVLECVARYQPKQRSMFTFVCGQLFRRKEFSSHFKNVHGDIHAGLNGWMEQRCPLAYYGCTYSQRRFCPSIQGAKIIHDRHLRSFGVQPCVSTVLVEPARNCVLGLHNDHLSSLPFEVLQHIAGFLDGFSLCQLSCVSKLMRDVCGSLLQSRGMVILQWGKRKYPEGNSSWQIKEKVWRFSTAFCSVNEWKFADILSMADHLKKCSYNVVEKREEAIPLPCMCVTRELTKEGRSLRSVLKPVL
UniProt Q96L91, sequence (Q96L91 whole entry, looked up): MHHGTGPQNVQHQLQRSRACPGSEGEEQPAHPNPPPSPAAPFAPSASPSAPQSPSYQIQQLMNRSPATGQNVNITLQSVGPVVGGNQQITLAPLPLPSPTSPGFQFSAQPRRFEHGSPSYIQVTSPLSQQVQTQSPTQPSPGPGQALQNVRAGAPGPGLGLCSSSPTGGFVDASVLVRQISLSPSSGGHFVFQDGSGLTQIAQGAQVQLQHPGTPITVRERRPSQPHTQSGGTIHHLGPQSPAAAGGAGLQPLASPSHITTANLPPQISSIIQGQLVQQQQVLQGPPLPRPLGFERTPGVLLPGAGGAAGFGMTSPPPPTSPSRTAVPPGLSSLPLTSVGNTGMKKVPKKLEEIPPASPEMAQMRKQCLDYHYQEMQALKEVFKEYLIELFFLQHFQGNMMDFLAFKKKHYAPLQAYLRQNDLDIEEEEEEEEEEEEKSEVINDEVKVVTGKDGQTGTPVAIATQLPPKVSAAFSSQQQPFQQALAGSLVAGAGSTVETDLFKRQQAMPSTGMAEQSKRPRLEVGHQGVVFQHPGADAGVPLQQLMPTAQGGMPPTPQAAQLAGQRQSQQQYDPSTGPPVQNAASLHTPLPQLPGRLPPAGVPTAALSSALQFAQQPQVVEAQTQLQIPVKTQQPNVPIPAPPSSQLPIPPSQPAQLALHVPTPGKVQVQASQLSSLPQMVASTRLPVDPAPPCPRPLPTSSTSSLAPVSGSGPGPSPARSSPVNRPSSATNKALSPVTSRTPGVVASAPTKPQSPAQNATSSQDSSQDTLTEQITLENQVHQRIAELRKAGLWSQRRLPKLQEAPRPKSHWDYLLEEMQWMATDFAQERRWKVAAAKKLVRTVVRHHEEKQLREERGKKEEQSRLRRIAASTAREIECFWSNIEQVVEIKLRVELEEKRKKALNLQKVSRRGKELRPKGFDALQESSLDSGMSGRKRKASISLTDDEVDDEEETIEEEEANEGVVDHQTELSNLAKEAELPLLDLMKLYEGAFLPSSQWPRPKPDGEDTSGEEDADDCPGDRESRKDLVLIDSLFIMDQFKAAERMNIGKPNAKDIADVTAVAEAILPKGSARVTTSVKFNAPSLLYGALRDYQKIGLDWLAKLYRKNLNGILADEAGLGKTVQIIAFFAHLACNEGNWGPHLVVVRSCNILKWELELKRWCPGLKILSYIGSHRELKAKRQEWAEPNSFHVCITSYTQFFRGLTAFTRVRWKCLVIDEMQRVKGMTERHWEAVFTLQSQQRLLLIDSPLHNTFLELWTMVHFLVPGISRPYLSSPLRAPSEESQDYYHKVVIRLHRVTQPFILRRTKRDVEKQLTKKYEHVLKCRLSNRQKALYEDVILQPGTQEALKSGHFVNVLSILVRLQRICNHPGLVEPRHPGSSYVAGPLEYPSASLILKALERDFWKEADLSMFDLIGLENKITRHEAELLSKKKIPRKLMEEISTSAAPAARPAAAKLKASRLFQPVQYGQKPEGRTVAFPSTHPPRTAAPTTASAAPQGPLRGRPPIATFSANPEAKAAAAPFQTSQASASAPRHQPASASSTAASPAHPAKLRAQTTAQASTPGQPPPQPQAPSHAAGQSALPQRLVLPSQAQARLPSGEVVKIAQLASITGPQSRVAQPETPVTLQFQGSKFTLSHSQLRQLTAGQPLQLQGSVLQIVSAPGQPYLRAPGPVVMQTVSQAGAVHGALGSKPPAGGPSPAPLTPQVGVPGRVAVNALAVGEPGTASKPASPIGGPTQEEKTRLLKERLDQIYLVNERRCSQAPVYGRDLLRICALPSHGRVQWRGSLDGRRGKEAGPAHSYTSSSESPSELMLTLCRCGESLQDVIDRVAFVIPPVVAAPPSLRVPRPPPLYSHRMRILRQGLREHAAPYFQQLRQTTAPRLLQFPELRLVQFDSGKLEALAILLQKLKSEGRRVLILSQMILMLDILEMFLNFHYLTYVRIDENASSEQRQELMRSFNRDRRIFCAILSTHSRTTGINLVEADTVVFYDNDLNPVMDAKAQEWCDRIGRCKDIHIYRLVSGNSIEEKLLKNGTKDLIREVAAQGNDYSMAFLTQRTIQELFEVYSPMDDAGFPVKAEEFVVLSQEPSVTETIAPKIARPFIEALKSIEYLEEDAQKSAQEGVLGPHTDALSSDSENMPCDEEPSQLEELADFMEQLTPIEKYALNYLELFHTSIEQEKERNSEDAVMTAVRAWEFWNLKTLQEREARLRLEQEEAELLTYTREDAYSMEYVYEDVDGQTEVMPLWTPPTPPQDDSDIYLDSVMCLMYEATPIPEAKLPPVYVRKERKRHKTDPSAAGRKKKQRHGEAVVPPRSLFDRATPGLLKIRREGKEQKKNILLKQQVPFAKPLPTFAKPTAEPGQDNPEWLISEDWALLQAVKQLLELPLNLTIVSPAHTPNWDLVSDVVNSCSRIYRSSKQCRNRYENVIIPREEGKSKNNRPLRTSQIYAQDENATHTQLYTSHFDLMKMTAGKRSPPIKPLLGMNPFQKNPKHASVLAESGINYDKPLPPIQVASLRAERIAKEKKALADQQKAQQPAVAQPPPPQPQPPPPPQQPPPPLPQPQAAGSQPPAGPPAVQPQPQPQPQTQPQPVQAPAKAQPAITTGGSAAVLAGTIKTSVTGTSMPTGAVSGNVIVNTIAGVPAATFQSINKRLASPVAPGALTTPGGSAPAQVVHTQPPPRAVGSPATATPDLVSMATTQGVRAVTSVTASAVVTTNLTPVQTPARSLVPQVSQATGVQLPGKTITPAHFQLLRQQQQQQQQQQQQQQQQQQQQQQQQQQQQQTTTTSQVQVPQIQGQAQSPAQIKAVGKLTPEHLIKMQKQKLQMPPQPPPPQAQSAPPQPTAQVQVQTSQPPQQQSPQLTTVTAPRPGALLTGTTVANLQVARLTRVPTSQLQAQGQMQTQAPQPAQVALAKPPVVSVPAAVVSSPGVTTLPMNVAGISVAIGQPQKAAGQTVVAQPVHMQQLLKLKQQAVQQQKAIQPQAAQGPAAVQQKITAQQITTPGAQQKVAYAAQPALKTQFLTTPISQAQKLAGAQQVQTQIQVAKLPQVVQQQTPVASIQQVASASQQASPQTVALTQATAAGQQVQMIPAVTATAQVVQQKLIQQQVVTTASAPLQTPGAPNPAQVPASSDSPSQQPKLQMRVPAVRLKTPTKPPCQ
UniProt Q9NX74, sequence (Q9NX74 whole entry, looked up): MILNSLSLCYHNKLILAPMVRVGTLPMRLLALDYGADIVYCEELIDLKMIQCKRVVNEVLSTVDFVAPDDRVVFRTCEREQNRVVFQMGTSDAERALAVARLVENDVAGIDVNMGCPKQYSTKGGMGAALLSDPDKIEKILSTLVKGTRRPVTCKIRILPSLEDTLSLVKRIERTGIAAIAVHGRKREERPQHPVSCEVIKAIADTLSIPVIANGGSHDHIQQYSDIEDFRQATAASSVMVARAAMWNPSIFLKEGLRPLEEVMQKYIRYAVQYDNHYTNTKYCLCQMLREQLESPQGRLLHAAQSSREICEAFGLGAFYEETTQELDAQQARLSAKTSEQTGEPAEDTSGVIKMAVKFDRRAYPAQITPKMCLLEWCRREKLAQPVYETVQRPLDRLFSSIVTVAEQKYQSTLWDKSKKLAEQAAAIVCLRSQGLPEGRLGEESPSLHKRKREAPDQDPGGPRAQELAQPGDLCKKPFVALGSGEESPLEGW
UniProt Q9NPA8, sequence (Q9NPA8 whole entry, looked up): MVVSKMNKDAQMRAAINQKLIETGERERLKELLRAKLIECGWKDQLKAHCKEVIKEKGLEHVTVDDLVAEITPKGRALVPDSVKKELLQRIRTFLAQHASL

log2 fold change, inactive:
FARSA (UniProt Q9Y285) -0.105
FECH isoform 2 (UniProt P22830) -0.123
EBP (UniProt Q15125) 0.004
EP300 (UniProt Q09472) 0.035
EP400 isoform 5 (UniProt Q96L91) -0.022
ESRRA (UniProt P11474) -0.169
DUS2 (UniProt Q9NX74) -0.084
GCLM (UniProt P48507) -0.049
GGT7 (UniProt Q9UJ14) 0.076
EMP3 (UniProt P54852) -0.021
FANCI (UniProt Q9NVI1) -0.097
FAM118B (UniProt Q9BPY3) -0.058
GFPT1 (UniProt Q06210) -0.075
FKBP1A (UniProt P62942) 0.047
EDARADD (UniProt Q8WWZ3) -0.003
FIBP (UniProt O43427) 0.003
EHD2 (UniProt Q9NZN4) -0.051
FADS1, A0A0A0MR51 0.1
GALNT2 (UniProt Q10471) 0.073
FASTKD5 (UniProt Q7L8L6) -0.11
FBLL1 (UniProt A6NHQ2) -0.049
DTWD1 (UniProt Q8N5C7) -0.028
GGA2 (UniProt Q9UJY4) -0.085
FYB1 isoform 3 (UniProt O15117) -0.001
DYRK1A (UniProt Q13627) -0.088
DUS3L (UniProt Q96G46) -0.065
ERI1 (UniProt Q8IV48) 0
FBXO9 (UniProt Q9UK97) -0.006
ERBIN isoform 8 (UniProt Q96RT1) 0.031
ENY2 (UniProt Q9NPA8) -0.024
EEF1AKNMT (UniProt Q8N6R0) -0.102
EEF1A1, A0A087WVQ9 -0.102
ETHE1 (UniProt O95571) 0.035
FBXO22 (UniProt Q8NEZ5) -0.002
FASTKD2 (UniProt Q9NYY8) -0.065
FBXO30 (UniProt Q8TB52) -0.106
